Screens as filed in PubChem.
PAFAH2 FP inh: PAFAH2 (human) inhibition | Q99487 | recombinant PAFAH2, FP-rhodamine activity probe, fluorescence polarization | inhibition, % at 3.39 µM | 340,000 tested, 0.99% active | AID 492956;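 active means inhibition above the mean over all tested compounds plus 3 SD, cut at about 30% in these data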;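 further: inhibitors block probe labeling of enzyme so polarization drops; 0% = enzyme with DMSO and 100% = wells lacking PAFAH2 protein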
DAGLB inhibitor: diacylglycerol lipase beta (human) inhibition. 340,000 tested, 0.059% active. HEK293T DAGLB membrane lysate, EnzChek fluorogenic substrate. Q8NCG7. inhibition, % at 5.17 µM. AID 504411; in the data active means inhibition above about 34%;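 further: 0% = enzyme with vehicle and 100% = wells lacking enzyme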
HTRA1 inhibitor: blocks human HTRA1 serine peptidase | inhibition, % at 5.96 µM | 340,000 tested, 0.5% active | recombinant HTRA1, FP-rhodamine activity-based probe, fluorescence polarization; in the data active means inhibition above about 36%;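 further: 0% = enzyme with DMSO and 100% = wells lacking enzyme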
PAFAH1B3 FP inh: blocks human PAF acetylhydrolase 1B catalytic subunit 3. Q15102. AID 492972. 340,000 tested, 0.28% active. recombinant PAFAH1B3, FP-rhodamine probe, fluorescence polarization. inhibition, % at 3.39 µM;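 active means inhibition above the screen-wide average of all tested compounds plus 3 SD, cut at about 25% in these data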;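 further: 0% = enzyme with DMSO only and 100% = wells lacking PAFAH1B3 protein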
PAFAH1B2 inh: blocks human PAF acetylhydrolase 1b catalytic subunit 2 | P68402 | recombinant PAFAH1B2, FP-rhodamine activity probe, fluorescence polarization | inhibition, % at 3.39 µM | 340,000 tested, 1.2% active | AID 492953;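 active means inhibition above the mean of all tested compounds plus 3 SD, cut at about 24% in these data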;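 further: 0% = enzyme with DMSO and 100% = wells lacking PAFAH1B2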
Target sequence (P68402 whole entry, looked up): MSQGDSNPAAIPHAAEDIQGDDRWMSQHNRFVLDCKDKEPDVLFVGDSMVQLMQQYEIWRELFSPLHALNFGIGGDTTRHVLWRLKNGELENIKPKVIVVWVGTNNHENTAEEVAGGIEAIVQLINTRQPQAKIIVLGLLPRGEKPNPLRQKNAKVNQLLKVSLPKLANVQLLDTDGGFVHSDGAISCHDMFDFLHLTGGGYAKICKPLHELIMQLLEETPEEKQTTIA
pPAFAH FP inh: pPAFAH (human) enzyme inhibition; Q13093; inhibition, % at 3.39 µM; recombinant pPAFAH, FP-rhodamine probe fluorescence polarization; 330,000 tested, 1.5% active;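 active means inhibition above the mean inhibition across the screen plus 3 SD, cut at about 25% in these data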;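 further: inhibitors block binding of the rhodamine activity-based probe so polarization drops; 0% = enzyme with DMSO and 100% = wells lacking pPAFAH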
Target sequence (Q13093 whole entry, looked up): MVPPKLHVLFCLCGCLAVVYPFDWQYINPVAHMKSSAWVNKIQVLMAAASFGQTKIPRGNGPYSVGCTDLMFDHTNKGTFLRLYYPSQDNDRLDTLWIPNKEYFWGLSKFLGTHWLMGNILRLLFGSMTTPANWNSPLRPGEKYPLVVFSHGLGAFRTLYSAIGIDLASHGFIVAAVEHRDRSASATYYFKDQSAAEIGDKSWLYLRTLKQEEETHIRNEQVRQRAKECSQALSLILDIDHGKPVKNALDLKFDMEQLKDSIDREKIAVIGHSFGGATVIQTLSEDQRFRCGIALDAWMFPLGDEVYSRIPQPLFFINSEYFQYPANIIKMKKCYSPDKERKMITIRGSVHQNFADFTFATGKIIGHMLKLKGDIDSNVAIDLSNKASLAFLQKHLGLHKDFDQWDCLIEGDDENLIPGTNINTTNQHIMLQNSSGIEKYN
Numbers without * were called inactive. Rows were chosen to be rich in hits. Some 2.8% of all compounds tested hit in one or more screens of this group.

What do the screens show for `CCOC(=O)Cc1cc(=O)n2[nH]cc(-c3cccc(Br)c3)c2n1`?
PAFAH2 FP inh: 31*; DAGLB inhibitor: 14; HTRA1 inhibitor: 5; PAFAH1B3 FP inh: 8; PAFAH1B2 inh: 13; pPAFAH FP inh: 31*

What do the screens show for `CCOc1ccc(NS(=O)(=O)c2ccc3c(c2)N(C(C)=O)CCO3)cc1`?
PAFAH2 FP inh: 0; DAGLB inhibitor: 1; HTRA1 inhibitor: 5; PAFAH1B3 FP inh: 11; PAFAH1B2 inh: 4; pPAFAH FP inh: 32*

How did C=CCSc1n[nH]c2nc3c(c(=O)n12)C1(CCCC1)Cc1ccccc1-3 do in these assays?
PAFAH2 FP inh: 9; DAGLB inhibitor: 3; HTRA1 inhibitor: 1; PAFAH1B3 FP inh: 0; PAFAH1B2 inh: 44*; pPAFAH FP inh: 6

Results for COc1ccc(C(=O)COC(=O)c2cnc(C)cn2)cc1OC ?
PAFAH2 FP inh: 0; DAGLB inhibitor: -2; HTRA1 inhibitor: 3; PAFAH1B3 FP inh: -2; PAFAH1B2 inh: -3; pPAFAH FP inh: 5

How did Cc1ccc(Sc2ccc(/C=C3/C(=O)NN(c4ccccc4)C3=O)o2)cc1 do in these assays?
PAFAH2 FP inh: 23; DAGLB inhibitor: 6; HTRA1 inhibitor: 4; PAFAH1B3 FP inh: 6; PAFAH1B2 inh: 36*; pPAFAH FP inh: 19

How did COc1ccc(CNC(=O)CN2c3ccccc3S(=O)(=O)c3ccccc32)cc1 do in these assays?
PAFAH2 FP inh: 6; DAGLB inhibitor: 0; HTRA1 inhibitor: -5; PAFAH1B3 FP inh: 11; PAFAH1B2 inh: 0; pPAFAH FP inh: 9

What do the screens show for `Cc1cc(C)c(S(=O)(=O)Nc2ccc(N(C)C)cc2)c(C)c1-n1cnnn1`?
PAFAH2 FP inh: -2; DAGLB inhibitor: 0; HTRA1 inhibitor: -4; PAFAH1B3 FP inh: 8; PAFAH1B2 inh: 4; pPAFAH FP inh: -1

What do the screens show for `COc1ccccc1/C=C1\S/C(=N/NC(=O)c2cccc(Br)c2)NC1=O`?
PAFAH2 FP inh: 41*; DAGLB inhibitor: 18; HTRA1 inhibitor: 20; PAFAH1B3 FP inh: 15; PAFAH1B2 inh: 17; pPAFAH FP inh: 17

What do the screens show for `COc1ccc(C(=O)NCC(=O)OCC(=O)NC2CCCCCC2)cc1OC`?
PAFAH2 FP inh: 4; DAGLB inhibitor: 2; HTRA1 inhibitor: 10; PAFAH1B3 FP inh: 4; PAFAH1B2 inh: 10; pPAFAH FP inh: -7

What do the screens show for `N/C(=N\OC(=O)CCCc1ccccc1)c1cccc([N+](=O)[O-])c1`?
PAFAH2 FP inh: -4; DAGLB inhibitor: -14; HTRA1 inhibitor: -7; PAFAH1B3 FP inh: 4; PAFAH1B2 inh: 26*; pPAFAH FP inh: 1

Results for COc1ccc(Cl)cc1NC(=O)COC(=O)c1cc(C)oc1C ?
PAFAH2 FP inh: -2; DAGLB inhibitor: -11; HTRA1 inhibitor: -17; PAFAH1B3 FP inh: 4; PAFAH1B2 inh: 10; pPAFAH FP inh: 6

How did O=C(NC1CCCCCC1)c1cc2n(n1)C(C(F)(F)F)CC(c1ccco1)N2 (stereo not drawn) do in these assays?
PAFAH2 FP inh: 6; DAGLB inhibitor: 1; HTRA1 inhibitor: 0; PAFAH1B3 FP inh: 3; PAFAH1B2 inh: 5; pPAFAH FP inh: 34*

How did CCOc1ccc(NC(=O)CCSc2ccc(C)cc2)cc1 do in these assays?
PAFAH2 FP inh: 3; DAGLB inhibitor: -7; HTRA1 inhibitor: -7; PAFAH1B3 FP inh: 1; PAFAH1B2 inh: 25*; pPAFAH FP inh: 6

What do the screens show for `CCCCN(CC)C(=O)Cc1c(C(=O)O)[nH]c2ccc(Cl)cc12`?
PAFAH2 FP inh: 1; DAGLB inhibitor: -2; HTRA1 inhibitor: -3; PAFAH1B3 FP inh: -1; PAFAH1B2 inh: 50*; pPAFAH FP inh: -3

What do the screens show for `CCOc1ccc2oc(C(=O)NNC(=O)c3csc(N4CCOCC4)n3)c(C)c2c1`?
PAFAH2 FP inh: 4; DAGLB inhibitor: 0; HTRA1 inhibitor: -10; PAFAH1B3 FP inh: 11; PAFAH1B2 inh: 2; pPAFAH FP inh: 15

What do the screens show for `CC(C)(C)OC(=O)N1CCC(c2c(C(=O)N3CCN(C(=O)c4ccco4)CC3)cnn2-c2ccc(F)cc2F)CC1`?
PAFAH2 FP inh: 8; DAGLB inhibitor: -1; HTRA1 inhibitor: 8; PAFAH1B3 FP inh: 2; PAFAH1B2 inh: -3; pPAFAH FP inh: -1

What do the screens show for `O=C(COC(=O)CCC(=O)c1cccs1)NCCc1ccccc1`?
PAFAH2 FP inh: 9; DAGLB inhibitor: -2; HTRA1 inhibitor: 1; PAFAH1B3 FP inh: 5; PAFAH1B2 inh: 2; pPAFAH FP inh: 3

Results for COc1ccc(Cn2c(C)nc3c(c2=O)c2nc4ccccc4nc2n3Cc2ccco2)cc1 ?
PAFAH2 FP inh: 12; DAGLB inhibitor: 5; HTRA1 inhibitor: -35; PAFAH1B3 FP inh: -2; PAFAH1B2 inh: -1

Results for COc1ccc(C(OC(=O)c2ccco2)C(=O)NC(C)(C)C)cc1OC (stereo not drawn) ?
PAFAH2 FP inh: -1; DAGLB inhibitor: 2; HTRA1 inhibitor: 3; PAFAH1B3 FP inh: -2; PAFAH1B2 inh: -1

What do the screens show for `O=C(NNC(=O)C12CC3CC(CC(C3)C1)C2)c1cccc([N+](=O)[O-])c1`?
PAFAH2 FP inh: 1; DAGLB inhibitor: -1; HTRA1 inhibitor: 8; PAFAH1B3 FP inh: 6; PAFAH1B2 inh: 30*; pPAFAH FP inh: 6

What do the screens show for `COc1ccc(NC(=O)C23CC4CC(CC(Cl)(C4)C2)C3)cc1S(=O)(=O)N1CCOCC1`?
PAFAH2 FP inh: 1; DAGLB inhibitor: -2; HTRA1 inhibitor: -6; PAFAH1B3 FP inh: 7; PAFAH1B2 inh: 27*; pPAFAH FP inh: 7

How did CCc1ccc([C@@H]2CC=C(C(=O)O)[C@H](c3ccc(C(C)(C)C)cc3)N2S(=O)(=O)c2ccc(C)cc2)cc1 do in these assays?
PAFAH2 FP inh: 9; DAGLB inhibitor: 21; HTRA1 inhibitor: -129; PAFAH1B3 FP inh: 5; PAFAH1B2 inh: 87*; pPAFAH FP inh: 18

Results for CN(Cc1c(C(=O)N/N=C/c2cc(F)ccc2F)nnn1-c1nonc1N)C1CCCCC1 ?
PAFAH2 FP inh: -5; DAGLB inhibitor: -2; HTRA1 inhibitor: 5; PAFAH1B3 FP inh: 1; PAFAH1B2 inh: 6; pPAFAH FP inh: -2

What do the screens show for `Fc1ccccc1Oc1nc(-c2ccncc2)nc2ccccc12`?
PAFAH2 FP inh: 4; DAGLB inhibitor: -8; HTRA1 inhibitor: -2; PAFAH1B3 FP inh: 14; PAFAH1B2 inh: -2; pPAFAH FP inh: 2

How did Cc1nc2scc(-c3ccc(C(C)C)cc3)c2c(=O)n1N do in these assays?
pPAFAH FP inh: 1

What do the screens show for `CCN(C[C@H]1N[C@@](C)(C(=O)OC)[C@H]2C(=O)N(Cc3ccccc3)C(=O)[C@@H]12)S(=O)(=O)c1ccc(OC)cc1`?
PAFAH2 FP inh: -1; DAGLB inhibitor: -2; HTRA1 inhibitor: 2; PAFAH1B3 FP inh: 8; PAFAH1B2 inh: 5; pPAFAH FP inh: 1
